This is part of a sample that, as a whole, favours compounds with a hit. Of some 83,000 tested, about 20% had one in any assay.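 Assay: single dose, 48 h. Readout: percent growth (0 = no net growth; negative = cell death). Active: <10.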 Values without a mark were called inactive. Calls of active or inactive are those of the source.
Legend:
Assay in all cases: NCI-60 one-dose screen, 48 h (100 = growth as untreated, 0 = no growth, -100 = all killed)
Settings in all cases: 10 µM unless noted
SK-MEL-2 melanoma = system: SK-MEL-2 melanoma
EKVX NSCLC = system: EKVX NSCLC
SN12C renal = system: SN12C renal
UO-31 renal = system: UO-31 renal
TK-10 renal = system: TK-10 renal
ACHN renal = system: ACHN renal
CAKI-1 renal = system: CAKI-1 renal
A498 renal = system: A498 renal
CCRF-CEM leukemia = system: CCRF-CEM leukemia
MOLT-4 leukemia = system: MOLT-4 leukemia
RPMI-8226 leukemia = system: RPMI-8226 leukemia
OVCAR-4 ovarian = system: OVCAR-4 ovarian
IGROV1 ovarian = system: IGROV1 ovarian
OVCAR-3 ovarian = system: OVCAR-3 ovarian
HS 578T breast = system: HS 578T breast
NCI/ADR-RES ovarian = system: NCI/ADR-RES ovarian
OVCAR-8 ovarian = system: OVCAR-8 ovarian
OVCAR-5 ovarian = system: OVCAR-5 ovarian
SK-OV-3 ovarian = system: SK-OV-3 ovarian
SR leukemia = system: SR leukemia

| SMILES | growth (SK-MEL-2 melanoma) | growth (EKVX NSCLC) [%] | growth (SN12C renal) | growth (UO-31 renal) | growth (TK-10 renal) | growth (ACHN renal) | growth (CAKI-1 renal) | growth (A498 renal) | growth (CCRF-CEM leukemia) | growth (MOLT-4 leukemia) | growth (RPMI-8226 leukemia) | growth (OVCAR-4 ovarian) | growth (IGROV1 ovarian) | growth (OVCAR-3 ovarian) | growth (HS 578T breast) | growth (NCI/ADR-RES ovarian) | growth (OVCAR-8 ovarian) | growth (OVCAR-5 ovarian) | growth (SK-OV-3 ovarian) | growth (SR leukemia) |
| --- | --- | --- | --- | --- | --- | --- | --- | --- | --- | --- | --- | --- | --- | --- | --- | --- | --- | --- | --- | --- |
| O=C1c2cccc(NCCN=Cc3cc([N+](=O)[O-])ccc3O)c2C(=O)c2c(NCCN=Cc3cc([N+](=O)[O-])ccc3O)cccc21 | 96% | 87.5 | 40.5% | 76.5% | 114% | 70.7% | 56.7% | 80.9% | 32.5% | 4.21% (active) | 7.36% (active) | 69.3% | 73.5% | 85.1% | 53.9% | 99.9% |  |  |  |  |
| COc1ccc(C2=NN(C(=O)c3cc(OC)c(OC)c(OC)c3)C(c3ccc(Cl)cc3)C2)cc1OC (stereo not given) | 39.5% | 53.4 | 39.5% | 34.4% | 25.4% | 43.3% | 26.6% | -1.72% (active) | -2.55% (active) | 9.1% (active) | -18.4% (active) |  | 36.7% | -35.2% (active) | 0.152% (active) | -36.3% (active) | 34.4% | 41.4% | 25.8% |  |
| CCOP(=O)(OCC)C1CP(=O)(c2ccccc2)CC(C)=C1Cl (stereo not given) | 102% | 107 | 96% | 68.1% | 77.1% | 109% | 108% | 111% | -90.6% (active) | 93% | 69.6% | 107% |  | 104% | 112% | 93.5% | 85.7% |  | 127% |  |
| O=C(/C=C/c1cccc(O)c1)c1cccc(-n2cc(-c3ccc4ccccc4c3)[nH]c2=O)c1 | 84.4% | 11.2 | 5.36% (active) | 35.5% | -5.34% (active) | -40.7% (active) | -1.58% (active) | 91.9% | 1.72% (active) | -1.37% (active) |  | -76.2% (active) | 85.7% | -73.2% (active) | -11% (active) | -39.3% (active) | 13.5% | -42.6% (active) | 19.6% |  |
| COC(=O)c1ccc(C2Nc3ccc(S(=O)(=O)Nc4ccc(C)c(C)c4)cc3C3OCCC23)cc1 (stereo not given) | 93.4% | 57.9 | 85.3% | 74.9% | 90.4% | 89.4% | 75% | 74.3% | 74.2% | 60.6% |  | 82.8% | 84.4% | 79.1% | 100% | 88.5% | 92% | 95.7% | 92% |  |
| NCCCNc1nc2ccccc2c2c(=O)c3cccc(Cl)c3sc12 | 99.4% | 31.2 | 21.1% | 3.93% (active) | 58% | 7.6% (active) | 17.1% | 65.2% | 2.48% (active) | -23.4% (active) |  | 38.2% | 7.81% (active) | -51.5% (active) | 28.1% | 29.2% | -16.2% (active) | 50% | 73% |  |
| Cc1ccc(/C=C2\C(=O)N(C)c3ccc(S(=O)(=O)Nc4ccc(C(C)(C)C)cc4)cc32)s1 | 90.3% | 54.3 | 36.7% | 56.9% | 70.2% | 59.8% | 55.2% | 75.9% | 65.6% | 78.2% |  | -1.02% (active) | 63.9% | 11.4% | -5.78% (active) | 62.1% | 29.5% | 69.4% | 76.4% |  |
| O=C(CSc1nccc(Nc2ccc(S(=O)(=O)Nc3nccs3)cc2)n1)c1ccc(F)cc1 | 105% | 97.5 | 110% | 75.8% | 110% | 103% | 96.4% | 109% | 108% | 115% | 108% | 99.2% | 106% | 111% | 97.9% | 101% |  | 106% | 97.6% |  |
| Cc1ccccc1NC(=O)N/C(N)=N/c1nc(-c2cccc([N+](=O)[O-])c2)cs1 | 37.3% | 49.3 | 54.8% | 58.1% | 101% | 53.7% | 26.4% | -3.64% (active) | 35.9% | 30.2% | 34.1% | 56.5% | 37.1% | 26.9% | 11.2% | 2.74% (active) | 67.3% |  | 57.2% |  |
| CC(C)(C)CC(C)(C)Nc1c(-c2ccncc2)nc2cnccn12 | 106% | 93.1 | 102% | 86.7% | 99.2% | 87.7% | 80.6% | 90.9% | 91.6% | 94.1% |  | 84% | 99.8% | 102% | 92.2% | 99.5% | 95.6% | 93.7% | 92.8% |  |
| COc1cc(C2CC(=O)Nc3c2c(C)nn3-c2nc3ccccc3[nH]2)c(OC)c2c1OCO2 (stereo not given) | 80.7% | 71.7 | 82.2% | 40.2% | 36.4% | 86.2% | 40.6% | 38.8% | 61.7% | 13.5% | 60.1% |  | 63.1% | 68.8% | 53.1% | 63.2% | 67.9% | 105% | 81.7% |  |
| O=C(CSc1nnc(-c2ccc(NC(=O)c3cccnc3)cc2)o1)Nc1cccc(Br)c1 | 96.5% | 88.3 | 51.1% | 95.9% | 121% | 99.2% | 82.6% | 96.2% | 72.2% | 84.5% |  | 93.8% | 80.5% | 107% | 90.6% | 93.8% | 88.7% | 99.3% | 110% |  |
| COc1ccc(OC)c2c1[nH]c(=O)c1c3ncccc3cn21 | 65.6% | 34.4 | 13.3% | 26.5% | 38.6% | 17.7% | -29.2% (active) | 31.5% | 36.5% | 17.7% | 30.1% |  | 28% | 46.8% | 69.2% | 13.8% |  |  | 38.9% |  |
| COc1cc(C(=O)/C=C/c2c(-c3ccc(F)cc3)nc3sc(C)cn23)cc(OC)c1OC | 144% | 17.4 | 56.3% | 58% | 52.2% | 46.5% | 32.8% | -1.47% (active) | 14.8% | -38.8% (active) |  | 24.4% | 84.9% | 16.5% | 25.4% | 2.75% (active) | 22.5% | 143% | 64.4% |  |
| O=C(Nc1cccc(C(F)(F)F)c1)Nc1cccc(C(F)(F)F)c1 | -28.5% (active) | 13.8 | 2.57% (active) | 4.46% (active) | -0.607% (active) | 5.92% (active) | 16.4% | -18.2% (active) | 2.44% (active) |  | -10.5% (active) | 23.9% | 26.8% | 14.4% | 8.56% (active) | 7.46% (active) | 4.98% (active) | 25.3% | -15.3% (active) | -22.6% (active) |
| COc1cccc(-c2nn(-c3ccccc3)cc2-c2ccnc(NCCCNC(=O)Nc3ccc(Cl)c(Cl)c3)c2)c1 | -53.9% (active) | 37.8 | 37.5% | -34.4% (active) | 45.7% | 32.9% | 24% | 4.95% (active) | 1.35% (active) |  | -2.49% (active) | 30.9% | 36.6% | 29.5% | -26.1% (active) | -20.3% (active) | 1.46% (active) | 54.4% | 22.2% | -32.8% (active) |
